Values without a mark were called inactive. Results filed as inconclusive are left out. The source made the active and inactive calls. Unless noted, calls follow the shape of the dose curve; as a rule, active = well fitted curve in the direction sought with a large enough effect; inconclusive = small, poorly fitted or top-dose-only effect, or another doubt; inactive = no such curve, though single readings can be large; an effect the other way counts as inactive or inconclusive.
Experiments:
[1] = biological target: Lysosomal acid glucosylceramidase (Homo sapiens) (UniProt P04062); experiment: Glucocerebrosidase-p2 (AID 348; in the data active = potency below about 10 µM; also: potency is read from the fitted curve at half-maximal effect); conditions: purified GBA, blue fluorogenic substrate, 40 min
Sequence of Lysosomal acid glucosylceramidase (Homo sapiens) (P04062 whole entry, looked up): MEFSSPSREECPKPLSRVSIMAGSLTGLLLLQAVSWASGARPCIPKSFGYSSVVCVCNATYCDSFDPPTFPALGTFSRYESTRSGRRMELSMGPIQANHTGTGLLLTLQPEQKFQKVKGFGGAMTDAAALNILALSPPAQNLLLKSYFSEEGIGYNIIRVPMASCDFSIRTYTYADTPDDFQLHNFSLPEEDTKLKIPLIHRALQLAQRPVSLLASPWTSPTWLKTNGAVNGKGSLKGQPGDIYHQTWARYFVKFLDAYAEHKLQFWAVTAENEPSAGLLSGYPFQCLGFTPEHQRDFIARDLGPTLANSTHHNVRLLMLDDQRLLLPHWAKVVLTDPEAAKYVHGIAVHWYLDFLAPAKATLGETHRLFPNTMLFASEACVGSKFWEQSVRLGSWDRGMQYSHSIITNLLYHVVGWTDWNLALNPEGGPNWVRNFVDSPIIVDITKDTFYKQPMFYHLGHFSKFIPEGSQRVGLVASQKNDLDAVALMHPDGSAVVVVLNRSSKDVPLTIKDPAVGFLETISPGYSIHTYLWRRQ
Summary of the method: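 Compounds titrated from 0.6 nM upwards against 0.2 nM enzyme in pH 5.9 citric acid/KH2PO4, taurocholate, tween-20; blue fluorogenic substrate 80 uM, 40 min room temperature, stopped and read Ex 365/Em 440 for AC50.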

[2] = AP1 Signaling Pathway (AID 357; active = well fitted curve in either direction with a large enough effect, not every such curve was filed as active;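 also: ME-180 reporter cells stimulated with EGF at its EC50 level; % is scaled to controls: 0 for no effect and ±100 for the full control effect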); conditions: ME-180 AP-1-bla reporter, EGF-induced, beta-lactamase ratio, 5 h; at 7.69 µM (top of the series) unless noted
Summary of the method: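 Cells are seeded overnight, exposed to compound titrations and an EC50 level of EGF for 5 hours at 37 °C, then loaded with CCF4 dye for 2.5 hours. Beta-lactamase activity under the AP-1 element is read as a blue/green ratio.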

[3] = NFAT Signaling Pathway (AID 444; active = well fitted curve in either direction with a large enough effect, not every such curve was filed as active;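 also: carbachol stimulus at about its EC50 of 1 µM final; % is scaled to controls: 0 for no effect and ±100 for the full control effect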); conditions: Jurkat NFAT-bla M1, carbachol, beta-lactamase ratio, 5 h; at 7.69 µM (top of the series) unless noted
Summary of the method: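 Read-out: CCF4 FRET ratio (460 nm/530 nm) after 1 h RT dye loading, used for %activity and AC50 from titration series. Cells: Jurkat NFAT-β-lactamase/M1 line, treated with compound plus 1 uM carbachol for 5 h, 37 °C.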

[4] = Stat Signaling Pathway (AID 446; active = well fitted curve in either direction with a large enough effect, not every such curve was filed as active;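 also: ME-180 cervical cancer cells given 40 pM IL-6 alongside compound; SIE-controlled beta-lactamase reporter measured as 460/530 nm FRET emission ratio; % is scaled to controls: 0 for no effect and ±100 for the full control effect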); conditions: ME-180 SIE beta-lactamase reporter, IL-6 stimulated, 5 h; at 7.69 µM (top of the series) unless noted
Summary of the method: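 ME-180 SIE-bla cells; overnight plating; cpd + IL-6 40 pM, 5 h, 37 C; LiveBLAzer 2.5 h RT; 460/530 nm emission ratio. Normalized to 300 pM IL-6 and 125 nM JAK inhibitor controls.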

[5] = biological target: Glucocorticoid receptor (Homo sapiens) (UniProt P04150); experiment: GR-GFP Redistribution (AID 450;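 active = compounds whose dose series gives a full or clear partial fitted curve of increased nuclear translocation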; also: potency is read from the fitted curve at half-maximal effect); conditions: U2OS GR-GFP nuclear translocation, laser cytometry, 2 h
Sequence of Glucocorticoid receptor (Homo sapiens) (P04150 whole entry, looked up, the tested form may be a part): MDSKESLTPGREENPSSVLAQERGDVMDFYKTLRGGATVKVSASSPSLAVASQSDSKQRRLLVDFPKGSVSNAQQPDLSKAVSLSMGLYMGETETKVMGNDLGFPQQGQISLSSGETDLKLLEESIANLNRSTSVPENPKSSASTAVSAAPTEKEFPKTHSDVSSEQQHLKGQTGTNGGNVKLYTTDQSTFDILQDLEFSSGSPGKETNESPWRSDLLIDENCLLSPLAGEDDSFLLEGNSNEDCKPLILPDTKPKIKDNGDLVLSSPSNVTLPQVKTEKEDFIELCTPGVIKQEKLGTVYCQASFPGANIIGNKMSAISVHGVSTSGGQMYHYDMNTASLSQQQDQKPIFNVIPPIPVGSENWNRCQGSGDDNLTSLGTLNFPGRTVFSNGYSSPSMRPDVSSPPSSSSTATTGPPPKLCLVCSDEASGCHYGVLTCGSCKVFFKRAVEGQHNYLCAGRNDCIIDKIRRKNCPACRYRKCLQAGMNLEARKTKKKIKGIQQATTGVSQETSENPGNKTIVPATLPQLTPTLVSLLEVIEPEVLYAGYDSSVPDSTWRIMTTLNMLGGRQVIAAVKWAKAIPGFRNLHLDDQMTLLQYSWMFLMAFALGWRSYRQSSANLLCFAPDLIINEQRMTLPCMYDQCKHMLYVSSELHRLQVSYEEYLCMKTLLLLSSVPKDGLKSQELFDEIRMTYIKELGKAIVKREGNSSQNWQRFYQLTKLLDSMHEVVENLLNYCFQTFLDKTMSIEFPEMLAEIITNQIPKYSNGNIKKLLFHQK

[6] = biological target: Glucocorticoid receptor (Homo sapiens) (UniProt P04150); experiment: GR-EFC Redistribution (AID 451; calls by dose curve; also: potency is read from the fitted curve at half-maximal effect); conditions: CHO-K1 GR-EFC translocation, beta-gal luminescence, 2 h
Summary of the method: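 Translocation of GR-ED fusion to nuclear EA restores b-gal, read by luminescence after 1 h room-temperature detection. Engineered CHO-K1 biosensor cells, 1,000/well, exposed 2 h at 37 C to titrations up to 46 uM final.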

[7] = biological target: Mitogen-activated protein kinase 10 (Mus musculus) (UniProt Q61831); experiment: JNK3 AlphaScreen Assay (AID 530; active = well fitted curve in either direction with a large enough effect, not every such curve was filed as active;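 also: kinase came from lysate of stimulated human HepG2 cells; signal reports phosphorylation of biotinylated GST-cJun 1-79 at Ser73 with 10 µM ATP; % is scaled to controls: 0 for no effect and ±100 for the full control effect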); conditions: JNK3 lysate, c-Jun phosphorylation; series mostly up to 57.1 µM
Summary of the method: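 Room-temperature AlphaScreen kinase assay; pre-activated HepG2 lysate as JNK3 source, biotin-GST-cJun(1-79) substrate, 10 uM ATP, compound 15 min preincubation.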

[8] = biological target: Dual specificity protein kinase CLK4 (Homo sapiens) (UniProt Q9HAZ1); experiment: qHTS Assay for Inhibitors of CDC-like Kinase 4 (Kinase-Glo Assay) (AID 1770); conditions: recombinant Clk4, Kinase-Glo ATP depletion luminescence; series mostly up to 66.7 µM; also: nearly all actives have a fitted effect of over 65% in size; also: potency is read from the fitted curve at half-maximal effect
Sequence of Dual specificity protein kinase CLK4 (Homo sapiens) (Q9HAZ1 whole entry, looked up): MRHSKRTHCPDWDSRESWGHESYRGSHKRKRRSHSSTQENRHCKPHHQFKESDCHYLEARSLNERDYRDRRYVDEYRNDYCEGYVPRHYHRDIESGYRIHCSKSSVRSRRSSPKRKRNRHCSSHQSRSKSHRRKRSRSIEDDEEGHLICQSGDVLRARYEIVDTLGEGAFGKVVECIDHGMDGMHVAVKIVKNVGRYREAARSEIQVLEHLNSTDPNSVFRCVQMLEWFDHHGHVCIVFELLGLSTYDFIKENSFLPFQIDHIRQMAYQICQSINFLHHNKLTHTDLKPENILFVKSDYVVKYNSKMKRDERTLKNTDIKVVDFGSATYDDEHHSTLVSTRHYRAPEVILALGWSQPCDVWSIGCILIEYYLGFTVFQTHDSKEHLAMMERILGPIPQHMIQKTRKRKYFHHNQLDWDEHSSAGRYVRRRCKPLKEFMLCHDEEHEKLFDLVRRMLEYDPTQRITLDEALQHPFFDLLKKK
Summary of the method: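 Recombinant human Clk4 (25 nM) phosphorylated RS repeat peptide (100 uM) with 1 uM ATP in Tris pH 7.5/MgCl2/EGTA/DTT/Triton buffer for 4.5 h at room temperature. Residual ATP was quantified by Kinase-Glo luciferase luminescence.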

[9] = biological target: Dual specificity protein kinase CLK4 (Homo sapiens) (UniProt Q9HAZ1); experiment: qHTS Assay for Inhibitors of CDC-like Kinase 4 (ADP-Glo Assay) (AID 1771); conditions: recombinant CLK4, ADP-Glo luminescence; series mostly up to 80 µM; also: nearly all actives have a fitted effect of over 70% in size; also: potency is read from the fitted curve at half-maximal effect
Summary of the method: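 Clk4 (25 nM) was incubated 1 hr at room temperature with 100 uM RS repeat peptide and 1 uM ATP in buffer with 2 mM MgCl2, 0.5 mM EGTA, 2.5 mM DTT. ADP formed was quantified by ADP-Glo luminescence.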

[10] = biological target: Dual specificity protein kinase CLK4 (Homo sapiens) (UniProt Q9HAZ1); experiment: qHTS Assay for Inhibitors of CDC-like Kinase 4 (ADP-FP Assay) (AID 1795); conditions: Transcreener ADP fluorescence polarization; series mostly up to 50 µM; also: nearly all actives have a fitted effect of over 60% in size; also: potency is read from the fitted curve at half-maximal effect
Summary of the method: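 Recombinant human Clk4 (6.25 nM) phosphorylated RS repeat peptide (100 uM) with 1 uM ATP in Tris pH 7.5/MgCl2/EGTA/DTT/Triton buffer for one hour. ADP was quantified by Transcreener competitive fluorescence polarization against an ADP calibration curve.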

[11] = biological target: Ubiquitin carboxyl-terminal hydrolase 1 (Homo sapiens) (UniProt O94782); experiment: Inhibitors of USP1/UAF1: Pilot qHTS (AID 504865); conditions: purified USP1/UAF1, Ub-rhodamine cleavage fluorescence; series mostly up to 54.9 µM;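 also: rhodamine fluorescence freed from ubiquitin-rhodamine substrate followed over time; top concentration of the series differs between compounds; % is scaled to controls: 0 for no effect and ±100 for the full control effect; nearly all actives have a fitted effect of over 35% in size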
Sequence of Ubiquitin carboxyl-terminal hydrolase 1 (Homo sapiens) (O94782 whole entry, looked up): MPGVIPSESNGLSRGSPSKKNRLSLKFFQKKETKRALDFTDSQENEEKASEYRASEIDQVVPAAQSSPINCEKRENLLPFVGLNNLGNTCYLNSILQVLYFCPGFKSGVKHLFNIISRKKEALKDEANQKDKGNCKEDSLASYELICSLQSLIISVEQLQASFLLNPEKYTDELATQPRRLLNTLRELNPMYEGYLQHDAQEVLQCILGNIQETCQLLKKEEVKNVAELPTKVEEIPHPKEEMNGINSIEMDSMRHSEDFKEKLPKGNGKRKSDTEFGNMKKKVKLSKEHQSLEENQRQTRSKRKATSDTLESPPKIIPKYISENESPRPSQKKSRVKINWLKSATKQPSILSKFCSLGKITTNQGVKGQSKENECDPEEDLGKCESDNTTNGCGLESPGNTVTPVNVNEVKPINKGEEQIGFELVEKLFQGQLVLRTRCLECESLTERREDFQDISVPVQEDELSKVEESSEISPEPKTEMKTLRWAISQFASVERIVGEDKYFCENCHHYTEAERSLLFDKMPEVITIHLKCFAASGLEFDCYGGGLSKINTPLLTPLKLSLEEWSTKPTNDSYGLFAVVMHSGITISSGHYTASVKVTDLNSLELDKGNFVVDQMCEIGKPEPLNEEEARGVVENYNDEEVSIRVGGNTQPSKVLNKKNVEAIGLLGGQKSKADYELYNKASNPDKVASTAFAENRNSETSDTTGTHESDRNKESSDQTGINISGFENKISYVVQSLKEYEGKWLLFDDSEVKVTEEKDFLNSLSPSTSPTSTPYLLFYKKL
Summary of the method: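 USP1/UAF1 complex (1nM) preincubated with compound 15 min at room temperature, then Ub-Rho substrate (150nM final) added. Fluorescence read kinetically at 480/540 nm, 6 reads every 60 seconds. Buffer: 50mM HEPES pH 7.8, 0.5mM EDTA, 0.1 mg/ml BSA, 1mM TCEP, 0.01% Tween-20.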

[12] = Primary qHTS for small molecule stabilizers of the endoplasmic reticulum resident proteome: Secreted ER Calcium Modulated Protein (SERCaMP) assay (AID 1508630); conditions: SH-SY5Y GLuc-SERCaMP (Gaussia luciferase released on ER calcium loss) secretion, thapsigargin, luminescence; series mostly up to 38.4 µM; also: % is scaled to controls: 0 for no effect and ±100 for the full control effect
Summary of the method: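 GLuc-SERCaMP-expressing SH-SY5Y cells, pretreated 16 h with compound, are challenged with thapsigargin to empty ER calcium stores; after 4 h, coelenterazine is added directly to the medium and luminescence is imaged.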

[13] = biological target: 3',5'-cyclic-AMP phosphodiesterase 4B (Homo sapiens) (UniProt Q07343); experiment: qHTS Assay for Inhibitors of PDE-IV (AID 607; active = well fitted activation curve with a large enough effect in the main read-out, with a control signal flat, not every such curve was filed as active; also: % of control where 0% means no effect); conditions: HEK293 ACTOne CNG channel cells, membrane potential fluorescence; series mostly up to 22.9 µM
Sequence of 3',5'-cyclic-AMP phosphodiesterase 4B (Homo sapiens) (Q07343 whole entry, looked up): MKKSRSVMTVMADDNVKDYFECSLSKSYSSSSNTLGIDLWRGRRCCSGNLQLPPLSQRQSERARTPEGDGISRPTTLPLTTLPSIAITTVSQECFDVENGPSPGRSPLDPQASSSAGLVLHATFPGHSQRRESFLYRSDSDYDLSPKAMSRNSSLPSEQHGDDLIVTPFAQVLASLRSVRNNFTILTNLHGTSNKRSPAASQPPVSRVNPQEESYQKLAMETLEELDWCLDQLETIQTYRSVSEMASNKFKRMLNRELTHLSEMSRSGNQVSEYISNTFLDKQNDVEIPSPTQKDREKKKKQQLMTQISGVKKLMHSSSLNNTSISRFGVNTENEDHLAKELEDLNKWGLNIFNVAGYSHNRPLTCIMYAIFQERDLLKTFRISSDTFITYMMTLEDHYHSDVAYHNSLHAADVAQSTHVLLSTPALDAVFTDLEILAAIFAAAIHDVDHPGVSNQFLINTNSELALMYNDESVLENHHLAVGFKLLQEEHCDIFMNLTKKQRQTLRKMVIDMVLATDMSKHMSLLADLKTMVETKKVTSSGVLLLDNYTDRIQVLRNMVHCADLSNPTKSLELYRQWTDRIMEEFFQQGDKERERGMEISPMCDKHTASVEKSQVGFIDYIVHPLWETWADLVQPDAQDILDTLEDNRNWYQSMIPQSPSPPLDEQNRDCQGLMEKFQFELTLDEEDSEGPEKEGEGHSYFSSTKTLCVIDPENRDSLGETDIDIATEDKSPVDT
Summary of the method: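 ACTOne HEK293 cells carry a modified cAMP-gated CNG channel and express endogenous PDE4; plated 1000 cells/well, compounds up to 22.9 uM final. Membrane-potential dye fluorescence (ex 535/em 590) was read; parental cells received 10 uM forskolin + 100 uM RO 20-1724.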

[14] = biological target: Cytochrome P450 1A2 (Homo sapiens) (UniProt P05177); experiment: p450-cyp1a2 (AID 410; calls by dose curve; also: potency is read from the fitted curve at half-maximal effect); conditions: recombinant CYP1A2, luciferin-ME demethylation, luminescence; series mostly up to 57 µM
Sequence of Cytochrome P450 1A2 (Homo sapiens) (P05177 whole entry, looked up): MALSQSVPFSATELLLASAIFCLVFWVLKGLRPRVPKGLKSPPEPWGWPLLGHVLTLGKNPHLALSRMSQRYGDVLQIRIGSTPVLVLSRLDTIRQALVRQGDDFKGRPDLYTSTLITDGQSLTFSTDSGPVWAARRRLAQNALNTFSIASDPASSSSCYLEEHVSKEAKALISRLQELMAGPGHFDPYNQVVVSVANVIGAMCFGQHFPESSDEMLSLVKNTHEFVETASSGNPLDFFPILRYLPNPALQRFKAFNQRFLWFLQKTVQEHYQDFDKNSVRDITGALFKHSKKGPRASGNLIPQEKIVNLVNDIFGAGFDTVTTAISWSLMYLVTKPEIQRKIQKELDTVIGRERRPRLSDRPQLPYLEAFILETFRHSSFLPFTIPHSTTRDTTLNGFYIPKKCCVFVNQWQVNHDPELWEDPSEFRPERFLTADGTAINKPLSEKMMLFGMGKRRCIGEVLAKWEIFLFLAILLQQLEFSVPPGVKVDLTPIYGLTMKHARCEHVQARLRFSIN
Summary of the method: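 Human CYP1A2 (20nM) demethylated Luciferin-ME at its Km (100uM) in 100mM KPO4. After 10 min compound preincubation, NADPH regeneration ran the reaction 60 min at room temperature. Luciferin was read by luminescence, normalized to 57 uM furafylline.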

[15] = biological target: Cytochrome P450 3A4 (Homo sapiens) (UniProt P08684); experiment: qHTS Assay for Inhibitors and Substrates of Cytochrome P450 3A4 (AID 884); conditions: recombinant CYP3A4, Luciferin-PPXE luminescence; series mostly up to 57.1 µM; also: potency is read from the fitted curve at half-maximal effect; nearly all actives have a fitted effect of over 50% in size
Sequence of Cytochrome P450 3A4 (Homo sapiens) (P08684 whole entry, looked up): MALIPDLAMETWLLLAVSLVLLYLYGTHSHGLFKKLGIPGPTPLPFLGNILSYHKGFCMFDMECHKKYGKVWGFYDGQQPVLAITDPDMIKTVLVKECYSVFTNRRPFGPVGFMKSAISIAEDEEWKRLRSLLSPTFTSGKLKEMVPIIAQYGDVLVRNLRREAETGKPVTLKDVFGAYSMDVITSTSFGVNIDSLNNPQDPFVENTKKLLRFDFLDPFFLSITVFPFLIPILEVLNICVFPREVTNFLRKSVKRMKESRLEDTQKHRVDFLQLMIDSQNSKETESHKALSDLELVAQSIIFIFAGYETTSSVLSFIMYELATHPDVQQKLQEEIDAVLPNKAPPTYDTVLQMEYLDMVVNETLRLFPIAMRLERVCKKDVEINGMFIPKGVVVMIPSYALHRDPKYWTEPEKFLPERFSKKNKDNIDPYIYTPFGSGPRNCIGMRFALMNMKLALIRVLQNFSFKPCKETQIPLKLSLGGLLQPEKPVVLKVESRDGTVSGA
Summary of the method: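 20 nM human CYP3A4 with 25 uM Luciferin-PPXE (at KM) in 200 mM KPO4, preincubated 10 min with compound; NADPH regeneration started a 60 min RT reaction. Luciferin detected by luminescence, normalized to 57 uM ketoconazole as full inhibition.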

[16] = biological target: Cytochrome P450 3A4 (Homo sapiens) (UniProt P08684); experiment: qHTS Assay for Activators of Cytochrome P450 3A4 (AID 885); conditions: recombinant CYP3A4, Luciferin-PPXE luminescence, 60 min; series mostly up to 57.1 µM; also: nearly all actives have a fitted effect of over 65% in size
Summary of the method: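 20nM CYP3A4 + 25uM Luciferin-PPXE (=KM), 200mM KPO4; cpd 10 min RT; NADPH regen, 60 min RT; stop w/ detection buffer, 20 min; luminescence. Normalized to 57 uM ketoconazole.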

[17] = qHTS Assay for Identification of Small Molecule Agonists for Hypoxia Response Element Signaling Pathway (AID 914; active = well fitted activation curve with a large enough effect in the signal ratio, with a control signal flat, not every such curve was filed as active; the % refers to the signal ratio; also: % of control where 0% means no effect); conditions: ME-180 (cervical carcinoma) HRE-bla reporter, beta-lactamase ratio, CoCl2, 17 h; activation: hits give high values
Summary of the method: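 A beta-lactamase reporter under hypoxia response element control in ME-180 cells served as the system. Compound titrations plus EC50 CoCl2 ran 17 h at 37 degrees Celsius; AC50 values were fitted from %Activity.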

| Compound | Potency [1] [µM] | activity change, negative = inhibition [2] [%] | activity change, negative = inhibition [3] [%] | activity, negative = inhibition [4] [%] | Potency [5] [µM] | Potency [6] [µM] | Potency [7] | Potency [8] | Potency [9] | Potency [10] | Potency [11] | outcome [12] | Potency [13] | Potency [14] | Potency [15] | Potency [16] | activation [17] [%] |
| --- | --- | --- | --- | --- | --- | --- | --- | --- | --- | --- | --- | --- | --- | --- | --- | --- | --- |
| Cc1nc2cncnc2n(Cc2ccccc2Cl)c1=O | > 11.4 | -18 | -1.6 | -18.9 | > 9.22 | > 46 | inactive | inactive | inactive | inactive | inactive | inactive | – | – | – | – | – |
| COc1ccc(Oc2ncc3ncc(=O)n(-c4ccc(OC)cc4)c3n2)cc1 | > 11.4 | -24.9 | -12.3 | -13.9 | > 9.22 | > 46 | inactive | 2.82 µM (active) | 2 µM (active) | 4.47 µM (active) | inactive | inactive | inactive | – | – | – | – |
| COc1ncc2nc(-c3cccs3)c(=O)n(Cc3cccs3)c2n1 | > 11.4 | 5.34 | 5.36 | -1.88 | > 9.22 | > 46 | inactive | inactive | inactive | inactive | inactive | inactive | – | – | – | – | – |
| COc1cccc(Cn2c(=O)c(CCc3ccccc3)nc3cnc(N4CCOCC4)nc32)c1 | > 11.4 | 0.275 | -19.1 | -8.53 | > 9.22 | > 46 | inactive | inactive | inactive | inactive | inactive | inactive | – | – | – | – | – |
| COc1ccccc1-c1cncnc1N(C)Cc1ccco1 | > 11.4 | -9.6 | – | 17 | > 46 | > 46 | – | inactive | inactive | inactive | inactive | inactive | inactive | 15.8 µM (active) | 1.26 µM (active) | inactive | -12.2 |
| COc1ncc2nc(-c3ccccc3)c(=O)n(CCC#N)c2n1 | > 11.4 | -23.7 | -5.79 | -14.9 | > 9.22 | > 46 | inactive | inactive | inactive | inactive | inactive | inactive | inactive | – | – | – | – |
| COc1ccc(-c2nc3cncnc3n(-c3ccccc3)c2=O)cc1 | > 11.4 | -9.87 | -10.5 | -2.81 | > 9.22 | > 46 | inactive | inactive | inactive | inactive | inactive | inactive | – | – | – | – | – |
| COc1ccc(CNc2nc(-c3cccc(C#N)c3)nc3ccccc23)c(OC)c1 | > 11.4 | -19.2 | – | -10.1 | – | > 46 | inactive | inactive | inactive | inactive | inactive | inactive | – | 2.51 µM (active) | 2.51 µM (active) | inactive | – |
| Cc1noc(C)c1-c1ccc2ncnc(N3CCOCC3)c2c1 | > 11.4 | 11 | – | -8.22 | > 46 | > 46 | inactive | 12.6 µM (active) | 7.94 µM (active) | 8.91 µM (active) | inactive | inactive | inactive | 12.6 µM (active) | – | inactive | – |
| CCNc1ncc2nc(-c3cccs3)c(=O)n(Cc3cccc(OC)c3)c2n1 | > 11.4 | 19.3 | – | – | > 9.22 | > 46 | inactive | inactive | inactive | inactive | inactive | inactive | inactive | 0.126 µM (active) | – | inactive | – |
| Cn1c(=O)c(-c2ccc(F)cc2)nc2cnc(Nc3ccccc3)nc21 | > 11.4 | 4.86 | -9.42 | -5.13 | > 9.22 | > 46 | inactive | inactive | inactive | inactive | inactive | inactive | – | – | – | – | – |
| COc1ccccc1-c1nc(NCc2cccnc2)c2ccccc2n1 | > 11.4 | 10.5 | – | 12.9 | > 46 | > 46 | inactive | inactive | inactive | inactive | – | inactive | inactive | 0.794 µM (active) | – | inactive | – |

Source: PubChem BioAssay (NCATS)
